Our source for the Potency values is PubChem BioAssay (NCATS).

Records with an inconclusive call do not appear. Where a call stands in place of a potency, no number is given. The source made the active and inactive calls. The call rests on the fitted dose curve; in most records, active means well fitted curve in the direction sought with a large enough effect; inconclusive means small, poorly fitted or top-dose-only effect, or another doubt; inactive means no such curve, though single readings can be large; an effect the other way counts as inactive or inconclusive.

Experiment [1] deals with Aldehyde dehydrogenase, mitochondrial (Homo sapiens) (UniProt P05091). Description: qHTS for Inhibitors of the Aldehyde Dehydrogenase Family (ALDH2) Primary screen (AID 2061308). Further: nearly all actives have a fitted effect of over 55% in size. Further: potency means the concentration at half of the fitted maximal effect. As to conditions: ALDH2 enzyme inhibition qHTS, 1536-well; series mostly up to 56 µM. (qHTS replaces the single test concentration by a dilution series.)
Experiment [2] has as its target Retinaldehyde dehydrogenase 3 (Homo sapiens) (UniProt P47895). Put plainly: qHTS for Inhibitors of the Aldehyde Dehydrogenase Family (ALDH1A3) Primary screen (AID 2061315). As to conditions: ALDH inhibition qHTS; series mostly up to 56 µM.

For the molecule `Cc1cc(C2N=C(Nc3nc4ccccc4o3)NC3=C2C(=O)CCC3)n[nH]1` (stereo unspecified), the Potency entry in experiment [1] and in experiment [2] was “inactive” in each case.
`CC(C)(C)OC(=O)NCC(=O)NNC(=O)c1nc2ccccc2[nH]1`: the Potency result in experiment [1] and in experiment [2] was “inactive” each time.
With `COc1ccc(Cn2ncc3c4sc(C)cc4n(C)c3c2=O)cc1`, the Potency entry in experiment [1] and in experiment [2] was “inactive” in each case.
As to `NC(=O)c1cccc(-c2noc(-c3ccccc3C(F)(F)F)n2)c1`, the Potency entry in experiment [1] and in experiment [2] was “inactive” in each case.
For the molecule `COc1cc(-c2ccc3ncnc(N(C)Cc4csc(C)n4)c3c2)cc(OC)c1OC`, the Potency result in experiment [1] and in experiment [2] was “inactive” each time.
As for `COc1cccc(NC(=S)N2CCN(c3ccccc3C(F)(F)F)CC2)n1`, the Potency result in experiment [1] and in experiment [2] was “inactive” in each case.
In the case of `Cc1cc(-c2ccccc2)nc2c(C(=O)Nc3ccc(Cl)c(Cl)c3)cnn12`, the Potency result in experiment [1] and in experiment [2] was “inactive” in each case.
Take `O=C1c2ccccc2C(=O)N1c1cccc(Cl)c1`: the Potency result in experiment [1] and in experiment [2] was “inactive” in each case.
As to `O=[S+]([O-])(Nc1nccs1)c1ccc(NCc2cc(Cl)cc(Br)c2O)cc1`, the Potency result in experiment [1] and in experiment [2] was “inactive” in each case.
As for `COc1ccc(C2Nc3ccccc3C(=O)N2Cc2ccco2)cc1COc1c(C(C)C)cccc1C(C)C` (stereo unspecified), the Potency result in experiment [1] and in experiment [2] was “inactive” each time.
As for `FC(F)Oc1ccc(C2=Nn3c(nnc3-c3ccccc3Cl)SC2)cc1OCC1CC1`, the Potency entry in experiment [1] and in experiment [2] was “inactive” in each case.
As to `O=C(NC1CCCc2c1cnn2-c1ccc(F)cc1F)c1ccccc1` (stereo unspecified), the Potency result in experiment [1] and in experiment [2] was “inactive” throughout.
For the molecule `CCOC(=O)c1ccc(-n2cnc3c(c2=N)C(c2cccc(OC)c2)c2c(ccc4ccccc24)O3)cc1` (stereo unspecified), the Potency entry in experiment [1] and in experiment [2] was “inactive” throughout.
For `CN(C)c1cccc(-c2ccnc(N3CCC(C(N)=O)CC3)n2)c1`, the Potency entry in experiment [1] and in experiment [2] was “inactive” throughout.
For `COc1cccc(Nc2nn3c(=O)c4ccccc4nc3s2)c1`, the Potency entry in experiment [1] and in experiment [2] was “inactive” in each case.
For the molecule `COc1cccc(CN(C)c2ccc([S+](=O)([O-])Nc3nccs3)cc2)c1O`, the Potency entry in experiment [1] and in experiment [2] was “inactive” throughout.
`O=S1(=O)N=C(OCc2ccccc2)c2ccccc21`: the Potency result in experiment [1] and in experiment [2] was “inactive” each time.
As to `O=C(Nc1ccc([S+](=O)([O-])Nc2nccs2)cc1)c1ncn[nH]1`, the Potency result in experiment [1] and in experiment [2] was “inactive” in each case.
`O=C1CCCC2=C1C(c1cccc(Cl)c1)N=C(Nc1nc3ccccc3o1)N2` (stereo unspecified): the Potency entry in experiment [1] and in experiment [2] was “inactive” throughout.
In the case of `Cc1cc(NS(=O)(=O)c2ccc(NC(=O)Cc3ccc(Cl)c(Cl)c3)cc2)on1`, the Potency entry in experiment [1] and in experiment [2] was “inactive” throughout.
Turning to `CC(=O)c1ccc(NC(=O)Nc2nnc(-c3ccncc3)s2)cc1`, the Potency entry in experiment [1] and in experiment [2] was “inactive” in each case.
`O=C(NC(c1ccco1)c1cc(Cl)c2cccnc2c1O)c1ccc(F)c(F)c1` (stereo unspecified): the Potency entry in experiment [1] and in experiment [2] was “inactive” each time.
Consider `Cc1ccc(S(=O)(=O)Nc2cnccc2C(=O)Nc2nc(-c3ccccc3Cl)cs2)cc1`, for which the Potency entry in experiment [1] and in experiment [2] was “inactive” in each case.
Turning to `COc1ccc(OC)c(C2=Nn3c(nnc3-c3ccc(OC)c(OC)c3)SC2)c1`, the Potency result in experiment [1] and in experiment [2] was “inactive” throughout.
Consider `O=C(O)c1ccc2c(c1)C(=O)N([C@H](Cc1c[nH]c3ccccc13)C(=O)O)C2=O`, for which the Potency entry in experiment [1] and in experiment [2] was “inactive” in each case.
For the molecule `COc1cccc(-c2ccc3ncnc(NCc4cccs4)c3c2)c1`, the Potency entry in experiment [1] and in experiment [2] was “inactive” each time.
As to `Cc1cc(C)nc(NC(=S)N2CCN(c3nccc4ccccc34)CC2)c1`, the Potency entry in experiment [1] and in experiment [2] was “inactive” throughout.
With `CC(=O)NC(c1cc(F)c2cccnc2c1O)C(C)C` (stereo unspecified), the Potency entry in experiment [1] and in experiment [2] was “inactive” throughout.
For the molecule `CCCn1c(C)nc2c(NC(C)CCCN(CC)CC)nc(C)nc21` (stereo unspecified), the Potency entry in experiment [1] and in experiment [2] was “inactive” in each case.
`NCc1ccc(Nc2ncc(F)c(Nc3ccccc3)n2)cc1`: the Potency result in experiment [1] and in experiment [2] was “inactive” each time.
As for `COc1ccc(NC(=O)C2=C(C)NC(Nc3nc4ccccc4o3)=NC2c2ccccc2Br)cc1` (stereo unspecified), the Potency entry in experiment [1] and in experiment [2] was “inactive” in each case.
On to `O=C(CSc1nnc(-c2cccc([S+](=O)([O-])N3CCCC3)c2)n1-c1ccccc1)Nc1ccc2c(c1)OCCO2`, for which the Potency entry in experiment [1] and in experiment [2] was “inactive” throughout.
Regarding `O=C(OCC#CCSc1nnc(-c2cccc3ccccc23)o1)c1sc(Cl)c(Cl)c1Cl`, the Potency result in experiment [1] and in experiment [2] was “inactive” in each case.
For the molecule `Cc1ccnc(NC(=S)N2CCN(c3cccc(N(C)C)c3)CC2)c1`, the Potency entry in experiment [1] and in experiment [2] was “inactive” each time.
As to `O=C(Nc1nnc(-c2ccco2)o1)c1ccc(Cl)c(Cl)c1`, the Potency entry in experiment [1] and in experiment [2] was “inactive” throughout.
`N=c1c2c(ccn1CCCCc1ccccc1)Oc1ccc3ccccc3c1C2c1ccccc1` (stereo unspecified): the Potency result in experiment [1] and in experiment [2] was “inactive” in each case.
For `Cc1noc(C)c1-c1ccc2ncnc(NCc3ccccc3C(F)(F)F)c2c1`, the Potency result in experiment [1] and in experiment [2] was “inactive” each time.
For the molecule `Cc1cc2c(s1)c1cnn(Cc3ccc(C)c(F)c3F)c(=O)c1n2C`, the Potency entry in experiment [1] and in experiment [2] was “inactive” throughout.
As to `CCOC(=O)C1CCN(C(=O)C(C)(C)NC(=O)Nc2ccc3ccccc3c2)CC1`, the Potency entry in experiment [1] and in experiment [2] was “inactive” in each case.
For `CCCCNc1nc(C)nc2c1nc(-c1ccccc1)n2CC(C)(C)CN(C)C`, the Potency result in experiment [1] and in experiment [2] was “inactive” in each case.
`N#Cc1ccc(NC(=O)Nc2nnc(-c3ccncc3)s2)c(Cl)c1`: the Potency entry in experiment [1] and in experiment [2] was “inactive” each time.
As for `CC(C)(C)OC(=O)N1CCN(c2ccc(NCc3ncc(-c4ccc(C#N)cc4)s3)cc2)CC1`, the Potency in experiment [1] is 4.47 µM (active). Moreover, in experiment [2], the Potency result is “inactive”.
For `c1ccc2c(Nc3ccn[nH]3)nc(-c3ccncc3)nc2c1`, in that order: “inactive” and “inactive”.
As to `O=C(O)c1cc(F)c(S(=O)(=O)N2CCN(S(=O)(=O)c3ccc4c(c3)OCCO4)CC2)cc1F`, the Potency entry in experiment [1] and in experiment [2] was “inactive” throughout.
`CC1CCC(C(=O)Nc2ccc([S+](=O)([O-])Nc3nccs3)cc2)CC1` (stereo unspecified): the Potency result in experiment [1] and in experiment [2] was “inactive” in each case.
For `FC(F)(F)c1cccc(-c2nc(NCc3ccc(-c4cccnc4)cc3)c3ccccc3n2)c1`, the Potency result in experiment [1] and in experiment [2] was “inactive” each time.
In the case of `COc1ccc(C2Nc3ccccc3C(=O)N2Cc2ccccc2)cc1COc1cccc(C)c1` (stereo unspecified), the Potency entry in experiment [1] and in experiment [2] was “inactive” throughout.
Turning to `FC(F)(F)c1ccccc1-c1nc(NCc2cccc(Cl)c2)c2ccccc2n1`, the Potency entry in experiment [1] and in experiment [2] was “inactive” each time.
For `Cc1cc2c(s1)c1cnn(Cc3cccc(Cl)c3F)c(=O)c1n2C`, the Potency entry in experiment [1] and in experiment [2] was “inactive” in each case.
Turning to `Nc1cccc(OCCn2c(CCNC(=O)C3CCCCC3)nc3ccccc32)c1`, the Potency result in experiment [1] and in experiment [2] was “inactive” each time.
As for `CC(=O)O[C@@H]1C(=O)O[C@@H]2[C@H]1OC(=O)[C@@H]2OC(C)=O`, the Potency entry in experiment [1] and in experiment [2] was “inactive” throughout.
`O=C1CCCC2=C1C(c1[nH]ncc1Cl)NC(=NCc1ccco1)N2` (stereo unspecified): the Potency result in experiment [1] and in experiment [2] was “inactive” in each case.
With `O=[S+]([O-])(c1ccc2nsnc2c1)N1CCN([S+](=O)([O-])c2c(F)cccc2F)CC1`, the Potency result in experiment [1] and in experiment [2] was “inactive” throughout.
With `C(=C/c1cccs1)/c1ccncc1`, the Potency entry in experiment [1] and in experiment [2] was “inactive” each time.
As to `CCNC(=O)c1ccc(-c2ccc3ncnc(NCc4nccs4)c3c2)o1`, the Potency result in experiment [1] and in experiment [2] was “inactive” each time.
For the molecule `Nc1ccc(-c2cccc3c(=O)cc(N4CCOCC4)oc23)cc1`, the Potency entry in experiment [1] and in experiment [2] was “inactive” each time.
Regarding `COc1cc(O)c(C(CC(=O)N2CCC(Cc3ccccc3)CC2)c2ccc(OC)c(OC)c2)c(OC)c1` (stereo unspecified), the Potency entry in experiment [1] and in experiment [2] was “inactive” each time.
For `CCCn1c(C)nc2c(NCCOC)nc(C)nc21`, the Potency result in experiment [1] and in experiment [2] was “inactive” throughout.
As to `CC(C)Oc1ccc(CCNC(=O)c2cc3sccc3n2Cc2ccccc2)cc1OC(C)C`, the Potency result in experiment [1] and in experiment [2] was “inactive” in each case.
As for `COc1ccc(-c2nc3ccccc3s2)cc1OC`, the Potency entry in experiment [1] and in experiment [2] was “inactive” each time.
`Cc1ccc(-c2cc(C(=O)NCc3ccc(S(N)(=O)=O)cc3)c3ccccc3n2)cc1C`: the Potency result in experiment [1] and in experiment [2] was “inactive” each time.
As for `Nc1cccc(S(=O)(=O)Nc2cnccc2C(=O)Nc2nc(-c3ccccc3)cs2)c1`, the Potency result in experiment [1] and in experiment [2] was “inactive” each time.
Take `COc1ccc(-c2nnc3n2N=C(c2ccccc2OC)CS3)c(OC)c1`: the Potency entry in experiment [1] and in experiment [2] was “inactive” throughout.
For `O=C1CCCC2=C1C(c1ncccc1Br)N=C(Nc1nc3ccccc3o1)N2` (stereo unspecified), the Potency entry in experiment [1] and in experiment [2] was “inactive” throughout.
Regarding `O=C(Nc1nc(-c2ccccc2)cs1)c1ccncc1NS(=O)(=O)c1ccc(-c2ccccc2)cc1`, the Potency entry in experiment [1] and in experiment [2] was “inactive” each time.
Take `CCN1CCCC1Cn1c(-c2ccccc2)nc2c(NCCOC)nc(C)nc21` (stereo unspecified): the Potency entry in experiment [1] and in experiment [2] was “inactive” throughout.
Turning to `Cc1cccc([S+](=O)([O-])NC2CCN(C#N)CC2)c1`, the Potency result in experiment [1] and in experiment [2] was “inactive” throughout.
In the case of `Cc1cnc(-c2ccccc2C(C)C)nc1NCC1CCN(c2cccnc2)C1` (stereo unspecified), the Potency entry in experiment [1] and in experiment [2] was “inactive” in each case.
